# Most compounds without a hit are left out; they make up all but 2.3% or so of the library.
# MCL1-BIM inh: disrupts human MCL1 binding to BIM-BH3 peptide; 320,000 tested, 0.68% active; GST-MCL1 / FITC-Bim-BH3 fluorescence polarization; inhibition, % at 10.9 µM;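 active = inhibition above the mean inhibition of all tested compounds plus 3 SD, set per campaign, cut at about 40% in these data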;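 also: 0% = DMSO wells and 100% = unlabeled Bim-BH3 peptide control; higher means more loss of mP so more displacement of Bim peptide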
# Target sequence (Q07820 whole entry, looked up): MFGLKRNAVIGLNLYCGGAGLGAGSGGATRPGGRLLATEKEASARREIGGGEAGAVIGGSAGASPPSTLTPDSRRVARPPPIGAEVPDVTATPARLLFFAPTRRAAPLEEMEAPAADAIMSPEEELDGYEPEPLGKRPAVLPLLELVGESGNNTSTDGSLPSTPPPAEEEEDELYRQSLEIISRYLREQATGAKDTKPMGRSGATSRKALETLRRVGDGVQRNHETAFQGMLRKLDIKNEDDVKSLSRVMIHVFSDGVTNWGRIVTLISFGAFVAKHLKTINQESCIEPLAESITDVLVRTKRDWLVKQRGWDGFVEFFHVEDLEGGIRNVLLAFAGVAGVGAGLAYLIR
# Bcl-xL primary: Bcl-xL (human) inhibition. inhibition, % at 10.9 µM. GST-Bcl-xL / FITC-Bim BH3 peptide fluorescence polarization. AID 2129. 320,000 tested, 0.7% active;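 active = inhibition above the mean of all tested compounds plus 3 SD, cutoff set per campaign, cut at about 30% in these data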;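 also: 0% = DMSO wells and 100% = unlabeled Bim-BH3 peptide competitor; inhibitors lower millipolarization by displacing the labeled peptide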
# Target sequence (Q07817 whole entry, looked up): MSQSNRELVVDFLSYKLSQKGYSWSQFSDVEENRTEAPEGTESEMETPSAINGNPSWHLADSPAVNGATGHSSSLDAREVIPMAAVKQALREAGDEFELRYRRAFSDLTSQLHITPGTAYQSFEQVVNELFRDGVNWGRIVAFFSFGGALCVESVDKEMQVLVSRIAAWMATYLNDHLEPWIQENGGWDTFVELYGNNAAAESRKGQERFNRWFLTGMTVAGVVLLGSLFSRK
# Mcl1 Noxa PPI: Mcl-1/Noxa interaction inhibition; Q07820; TR-FRET Mcl-1/Noxa peptide binding, 2 h; inhibition, % at 21.7 µM; 220,000 tested, 1.5% active; AID 1022;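 active = compounds that cut the protein-peptide binding signal by more than 50% relative to plate controls in a single-dose test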;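 also: His-tagged Mcl-1 with rhodamine Noxa BH3 peptide and terbium anti-His antibody; 0% = Mcl-1 plus Noxa peptide wells and 100% = peptide-only wells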
# Mcl-1 Bim block: human Bim-Mcl-1 interaction inhibition | Q07820 | inhibition, % at 10 µM | Bead-based flow cytometry, Bim peptide-Mcl-1 binding | 190,000 tested, 0.1% active; in the data active = inhibition above about 40%;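 also: 0% = no compound tracer wells and 100% = peptide blocker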
# Mcl1-Bid inh: disrupts binding of human Mcl-1 to Bid peptide | 220,000 tested, 0.97% active | TR-FRET Mcl-1/Bid-Dy647 peptide binding, 1536-well | Q07820 | inhibition, % at 21.7 µM | AID 1021;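 active = compounds that cut the binding signal by more than half at the single screening dose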;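 also: His-tagged Mcl-1 with europium anti-His antibody binding Bid BH3 peptide; 0% = Mcl-1 plus peptide wells and 100% = peptide-only wells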
# GLD-1 TGE inh: GLD-1-TGE RNA interaction inhibition (C. elegans); Q17339; purified GLD-1 + fluorescein TGE RNA, fluorescence polarization; inhibition, % at 5.96 µM; 320,000 tested, 0.44% active; AID 2280;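 active = percent inhibition above a per-plate cutoff, the plate mean of test compounds plus 3 SD, cut at about 30% in these data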;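 also: 0% = DMSO wells with GLD-1 and probe and 100% = wells lacking GLD-1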
# Bcl-xL conf: Bcl-xL (human) inhibition, MCL1 counter-screen confirmation; shares compounds with MCL1-BIM inh; GST-Bcl-xL / FITC-Bim BH3 peptide FP binding; inhibition, % at 10.9 µM; 1,700 tested, 54% active;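 active = inhibition above a cutoff equal to the mean inhibition of all tested compounds plus 3 SD, cut at about 30% in these data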;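 also: 0% = DMSO wells and 100% = unlabeled Bim BH3 control peptide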
# MCL1 inh confirm: MCL1-BIM-BH3 interaction inhibition, confirmation. shares compounds with MCL1-BIM inh. GST-MCL1 / FITC-Bim-BH3 fluorescence polarization. 1,700 tested, 61% active. inhibition, % at 10.9 µM;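 active = inhibition above the average of all tested compounds plus 3 SD, cut at about 40% in these data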;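 also: 0% = DMSO wells and 100% = unlabeled Bim-BH3 control peptide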
# An asterisk follows results filed as active; nt = no result shown; + = active, no number.
SMILES,MCL1-BIM inh,Bcl-xL primary,Mcl1 Noxa PPI,Mcl-1 Bim block,Mcl1-Bid inh,GLD-1 TGE inh,Bcl-xL conf,MCL1 inh confirm
O=C1C=C(O)c2c(O)cc(O)c(O)c2C1=O,95*,27,nt,nt,nt,7,27,97*
Cc1ccc(-n2[nH]c(C)c(C=Nc3ccc4[nH]c(=O)[nH]c4c3)c2=O)cc1C,117*,60*,12,2,-7,15,103*,130*
C[C@H](NC(=O)N1CCC(Cc2ccccc2)CC1)C(=O)O,-5,7,nt,nt,nt,3,nt,nt
CC(C)(C)c1cc[n+](-c2[nH]c(=O)sc2/C=N/NC([S-])=Nc2ccccc2)cc1,197*,177*,12,nt,-29,160*,161*,189*
O=C(Oc1ccc2c(c1)O/C(=C\c1ccncc1)C2=O)c1ccccc1,93*,81*,16,0,19,75*,23,54*
O=C(/C=C/c1cccnc1)c1cccc(O)c1,10,3,nt,nt,nt,-2,nt,nt
Cc1cc2c(cc1C)NC(c1c(C)n(C)n(-c3ccccc3)c1=O)C1=C(CC(C)(C)CC1=O)N2 (centres undefined),135*,120*,7,0,-13,85*,8,8
COc1ccc2c(CCNC(=O)/C=C/c3ccc(OC)c(OC)c3)c[nH]c2c1,2,4,nt,nt,nt,-3,nt,nt
Cc1ccc(N=Cc2cccc(O)c2O)c(C)c1,60*,27,43,1,-109,7,20,20
O=C(N/N=C/c1ccccn1)c1ccc(NC(=O)c2cccc([N+](=O)[O-])c2)cc1,1,1,17,0,-21,-3,nt,nt
Nc1cc2c3c(cccc3c1)C(=O)N(CCN1CCCC1)C2=O,145*,125*,-57,nt,-21,36*,99*,132*
CC(=O)Nc1ccc(N2C(=O)c3cccc4c(O)ccc(c34)C2=O)cc1,+,+,nt,nt,nt,+,+,+
Cc1ccc(Oc2c(CO)c(-c3ccccc3)nn2C)cc1,48*,2,7,0,-19,9,2,1
CCCN[C@H]1CCc2nc(N)sc2C1,1,-3,nt,nt,nt,1,nt,nt
O=C(CSc1nc(-c2ccc(F)cc2)cs1)Nc1ccccn1,64*,-2,8,-1,1,1,9,6
COc1ccc(/C=C2\SC(=S)N(CCC(=O)Nc3ccc(O)cc3)C2=O)cc1,7,-1,nt,nt,nt,6,nt,nt
OC1(c2cccc(C(F)(F)F)c2)CCN(Cc2nc(-c3cnccn3)no2)CC1,-2,4,11,-3,-16,-3,nt,nt
Cc1ccc(S(=O)(=O)N(C(=O)c2ccco2)c2cc3sc(=O)oc3c3ccccc23)cc1,44*,14,11,7,1,0,15,10
O=C(NC1CCCC1)C(c1ccccc1)N(C(=O)c1csnn1)c1ccccc1F (centres undefined),2,-1,nt,nt,nt,2,nt,nt
CCN(CC)CCN1C(=O)c2cccc3cc(N)cc(c23)C1=O,158*,124*,-25,nt,-43,72*,128*,166*
COc1ccc(-n2ncc3c2CC(C)(C)CC3NC(=O)CCn2nc(C)cc2C)cc1 (centres undefined),8,6,nt,nt,nt,2,nt,nt
COc1cc(/C=N/OCC(=O)Nc2cc(C)on2)ccc1OCc1ccccc1,-6,0,10,-3,11,-6,nt,nt
Cc1ccc(CNC(=O)c2ccc(Cl)c(S(N)(=O)=O)c2)n1C,12,13,nt,nt,nt,9,nt,nt
Cc1ccc(C)c(N(CC(=O)NC2CCCC2)C(=O)CCC(=O)Nc2nccs2)c1,0,1,nt,nt,nt,12,nt,nt
O=c1c(O)cccc2cc(O)c(O)c(O)c12,109*,86*,104*,nt,92*,22,85*,103*
SMILES,MCL1-BIM inh,Bcl-xL primary,Mcl1 Noxa PPI,Mcl-1 Bim block,Mcl1-Bid inh,GLD-1 TGE inh,Bcl-xL conf,MCL1 inh confirm
CCCCC1=CC2=C(c3ccco3)C(=O)C(C)(OC(=O)c3ccc(OC)cc3)C(=O)C2=CN1Cc1ccco1 (centres undefined),31,25,37,nt,-94,22,nt,nt
CC(=O)Nc1ccc(NC(=O)C(C)Sc2n[nH]c(-c3ccc(C)cc3)n2)cc1 (centres undefined),-2,2,nt,nt,nt,5,nt,nt
CN1C(C)(C)c2ccccc2OS1(=O)=O,8,7,nt,nt,nt,-3,nt,nt
CCOc1ccc(NC(=O)CCC(=O)NNC(=O)c2ccc(Br)o2)cc1,0,8,nt,nt,nt,4,nt,nt
COc1ccc2oc(C(=O)OC(C)C(=O)NCc3ccccc3)c(C)c2c1 (centres undefined),44*,-8,nt,nt,nt,0,6,2
CCOCCCn1c(=NC(=O)c2cccs2)c(C#N)cc2c(=O)n3cccc(C)c3nc21,151*,138*,21,nt,2,106*,115*,142*
Cc1cc(=O)[nH]c(SCC(=O)Nc2ccc(C(=O)O)cc2)n1,-3,-3,17,0,5,6,nt,nt
CC1(C)Cc2c(C#N)c(N3CCN(C(=O)c4ccco4)CC3)nc(-c3ccco3)c2CS1,68*,35*,53*,-1,18,8,27,49*
O=C(O)Cc1c[nH]c2cccc(O)c12,45*,12,81*,0,23,5,15,32
COc1ccc2nc(N3C(=O)CNC3=S)sc2c1,-3,0,-62,nt,-24,-3,nt,nt
COc1ccc(CNC(=O)COC(=O)c2cc(C)nc3ccccc23)cc1,nt,nt,nt,nt,nt,9,nt,nt
O=C(Nc1ccc([N+](=O)[O-])cc1)c1ccc(S(=O)(=O)N2CCCC2)cc1,58*,3,nt,nt,nt,0,0,8
N#Cc1ccc(S(=O)(=O)NC2CC2)cc1,2,3,nt,nt,nt,2,nt,nt
CCOC(=O)[C@@H]1[C@H]2COc3ccccc3[C@@H]2N2C(=O)N(c3ccc(Br)cc3)C(=O)[C@]12C,nt,nt,nt,nt,nt,10,nt,nt
COc1ccc(NC(=O)CN(C)CC(=O)NC2CCCCC2C)cc1 (centres undefined),-2,0,nt,nt,nt,2,nt,nt
CCCOc1ccc(CNC(=S)Nc2ccccc2)cc1Cl,42*,7,nt,nt,nt,5,7,9
O=C(N/N=C/c1ccncc1)c1cccc(N/N=C/c2ccncc2)c1,-5,-3,13,4,-2,-9,nt,nt

# From PubChem BioAssay
